Laboratory results published in ChEMBL document CHEMBL4513146, “CO-ADD screening of Karazin Kharkiv National University (Ukraine) compounds”.
Measured potencies and affinities stand elsewhere.

Tests used:
Klebsiella pneumoniae = settings: Concentration 32 ug.mL-1;; ASSAY_TEST Inhibition of Bacterial Growth; detection method Absorption (OD600); MEDIA CAMHB; plate type 384well; NBS; CORNING #3640; time 18 hr
Candida albicans = settings: Concentration 32 ug.mL-1; ASSAY_TEST Inhibition of Fungal Growth; detection method Absorption (OD530)
Cryptococcus neoformans = settings: Concentration 32 ug.mL-1; ASSAY_TEST Inhibition of Fungal Growth; detection method Resazurin; Absorption (OD600-OD570); plate type 384well; NBS; CORNING #3640

Compound	Inhibition (Klebsiella pneumoniae) [%]	Inhibition (Candida albicans) [%]	Inhibition (Cryptococcus neoformans) [%]
O=C(Cn1nc2c(N3CCOCC3)nccn2c1=O)NCc1cccc(C(F)(F)F)c1	8.39	5.12	-4.87
O=C(Cn1nc2c(Oc3ccccc3)nc3ccccc3n2c1=O)Nc1ccc2c(c1)OCO2	4.55	16.43	-9.27
COc1cccc(-n2ccn3c(SCC(=O)c4c[nH]c5ccc(OC)cc45)nnc3c2=O)c1	12.06	5.77	-34.12
COc1ccc(NC(=O)CSc2nc3ccccc3n3c(C(C)C)nnc23)c(OC)c1	7.3	2.71	-21.27
Cc1nnc2c(S(=O)(=O)N(Cc3ccccc3Cl)c3ccc(F)c(F)c3)cccn12	13.53	0.59	-7.47
Cc1cc(C)c(NC(=O)Cn2nc3c4cc(-c5ccc(C)c(C)c5)nn4ccn3c2=O)c(C)c1	5.52	-0.89	-17.51
Cc1ccc(Cl)cc1NC(=O)CSc1nnc2c(=O)n(-c3ccccc3)ccn12	9.22	2.4	-17.19
COc1ccc(C(=O)CSc2nnc3c(=O)n(-c4ccc(Br)cc4)ccn23)cc1	6.12	4.09	-7.3
Cn1c(=O)c2sccc2n2c(=O)n(CCOc3ccccc3)nc12	1.76	-1.1	-29.95
CCc1ccccc1Sc1nccn2c(=O)n(CC(=O)N3CCN(c4ccc(F)cc4)CC3)nc12	3.21	4.71	-7.3
Cc1ccc(NC(=O)Cn2nc3c4cc(-c5ccc(Cl)cc5)nn4ccn3c2=O)cc1F	4.91	-0.67	-19.64
COc1ccc(-c2cc3c4nnc(CCC(=O)NCc5cccs5)n4ccn3n2)cc1	6.72	-0.32	-11.02
CCOC(=O)c1ccc(NC(=O)Cn2nc3c4cc(-c5ccc(C)c(C)c5)nn4ccn3c2=O)cc1	1.25	1.14	-10.15
COc1ccc(N(Cc2ccc(Cl)cc2)S(=O)(=O)c2ccc3nncn3c2)cc1	10.04	4.11	-7.19
COc1ccc(-c2cc3c4nn(CC(=O)Nc5ccc6c(c5)OCO6)c(=O)n4ccn3n2)cc1	2.73	15.19	-14.04
CCC(C)NC(=O)Cn1c(=O)c2nnc(C)n2c2ccccc21 (stereo not given)	11.59	0.05	-11.45
Cc1ccc(NC(=O)Cn2nc3c4cc(-c5ccc(C)c(C)c5)nn4ccn3c2=O)c(Cl)c1	13.54	-1.09	-13
COc1cccc(NC(=O)Cn2c(=O)c3nnc(C(C)C)n3c3ccccc32)c1	16.14	3.17	-13.4
CCCn1c(=O)c2sccc2n2c(=O)n(CC(=O)c3cccc(OC)c3)nc12	7.12	6.53	-27.27
O=c1c2sccc2n2c(=O)n(Cc3c(F)cccc3Cl)nc2n1CCc1ccccc1	4.07	1.94	-23.82

Compound	Inhibition (Klebsiella pneumoniae) [%]	Inhibition (Candida albicans) [%]	Inhibition (Cryptococcus neoformans) [%]
Cc1cc(C)cc(Oc2nc3ccccc3n3c(=O)n(CC(=O)Nc4ccc5c(c4)OCO5)nc23)c1	6.8	46.24	-19.74
Cc1ccc(NC(=O)Cn2c(=O)c3nnc(C(C)C)n3c3ccccc32)cc1F	13.19	0.6	-30.05
Cc1cc2nn(CC(=O)Nc3ccc(Cl)cc3)c(=O)n2c(Nc2ccc(F)c(C)c2)n1	19.07	3.54	-11.52
O=C(Cn1nc2c3c4c(sc3ncn2c1=O)CCCC4)N1CCc2ccccc2C1	9.79	4.18	-11.61
COc1ccc(CCn2c(=O)c3sccc3n3c(=O)n(Cc4ccccc4Cl)nc23)cc1OC	5.53	-1.24	-27.91
O=S(=O)(c1ccc2nncn2c1)N(Cc1ccccc1F)c1cccc(F)c1	-5.56	2.89	-8.33
O=c1n(Cc2nc(-c3ccc(OC(F)(F)F)cc3)no2)nc2ccc(-c3ccccc3)nn12	8.49	3.85	-17.12
Cc1ccccc1Oc1nccn2c(=O)n(CC(=O)Nc3cc(F)ccc3F)nc12	13.37	-0.39	-8.18
CCCCn1c(=O)c2sccc2n2c(=O)n(CC(=O)N3CCC(Cc4ccccc4)CC3)nc12	0.07	-1.21	-0.28
Cc1ccc(-c2cc3c4nnc(SCC(=O)Nc5cccc(Br)c5)n4ccn3n2)cc1	4.45	7.43	-29.25
Cc1ccc(-c2ccc3nnc(CCC(=O)NCc4ccc(C(C)C)cc4)n3n2)cc1C	10.51	5.56	-18.09
COC(=O)c1ccc(CN(c2ccc(Cl)cc2)S(=O)(=O)c2ccc3nncn3c2)o1	0.53	-1.37	-1.27
Cc1ccc(C)c(Cn2nc3c(=O)n(-c4cccc(Cl)c4C)ccn3c2=O)c1	3.77	2.62	-13.68
N#Cc1ccc(NC(=O)CSc2nnc3c4cc(-c5ccc(F)cc5)nn4ccn23)cc1	11.54	18.84	-16.45
Cc1ccc(NC(=O)Cn2nc3ccc(-c4ccc(Cl)cc4)nn3c2=O)cc1F	2.59	-1.16	-2.55
O=C(Cn1nc2c(Oc3ccccc3)nccn2c1=O)Nc1ccc2c(c1)OCO2	4.55	2.95	-10
Cc1nnc2ccc(S(=O)(=O)N(Cc3cccc(F)c3)c3ccc(F)cc3)cn12	4.75	1.87	-9.68
CC(C)CCn1c(=O)c2sccc2n2c(=O)n(Cc3ccccc3Cl)nc12	16.14	-1.94	-23.98
Cc1oc(-c2ccccc2)nc1CSc1nc2ccccc2n2c(C(C)C)nnc12	2.59	6.41	-7.85
O=C(CSc1nnc2c(=O)n(-c3ccc(Br)cc3)ccn12)Nc1cc(F)ccc1F	10.57	7.34	-16.33
